We go through 40 compounds from PubChem BioAssay (NCATS).

Inconclusive results are not listed. The source made the active and inactive calls. The call rests on the fitted dose curve; in most records, active means well fitted cell-killing curve with a large enough effect; inconclusive means small, poorly fitted or top-dose-only effect, or effect the other way; inactive means no such curve, though single readings can be large or run the other way.
Potency means the concentration at half of the fitted maximal effect.

This assay is described as follows: Quantitative High-Throughput drug screen in 47 multiple myeloma cell lines against the NCATS MIPE library collection: UTMC2_PLB cell viability assay (AID 1919868). Further: nearly all actives have a fitted effect of over 55% in size. The note with it: CellTiter-Glo ATP luminescence, 48 h; viability (% of DMSO control): at 45.8 µM (top of the series). The text has this:
PI: Beverly A. Mock Ph.D.
Laboratory of Cancer Biology and Genetics,
Center for Cancer Research, National Cancer Institute,
National Institute of Health, Bethesda, Maryland
Drug resistance and disease progression are common in multiple myeloma (MM) patients, underscoring the need for new therapeutic combinations. […] We hypothesized that effective combinations would reduce MYC expression and enhance p16 activity. […] These preclinical data identify potentially useful drug combinations for evaluation in drug-resistant MM and reveal potential mechanisms of combined drug sensitivity.
Described herein is the primary MIPE qHTS used to cherrypick compounds. Validated compounds were then further tested for potential synergistic activiy.
[1] Peat TJ, Gaikwad SM, Dubois W, Gyabaah-Kessie N, Zhang S, Gorjifard S, Phyo Z, Andres M, Hughitt VK, Simpson RM, Miller MA, Girvin AT, Taylor A, Williams D, D'Antonio N, Zhang Y, Rajagopalan A, Flietner E, Wilson K, Zhang X, Shinn P, Klumpp-Thomas C, McKnight C, Itkin Z, Chen L, Kazandijian D, Zhang J, Michalowski AM, Simmons JK, Keats J, Thomas CJ, Mock BA. Drug combinations identified by high-throughput screening promote cell cycle transition and upregulate Smad pathways in myeloma. Cancer Lett. 2023 Aug 1;568:216284. doi: 10.1016/j.canlet.2023.216284. Epub 2023 Jun 24. PMID: 37356470; PMCID: PMC10408729.
SEQUENCE No. (e.g., 1, 2, 3, etc.); […] (e.g., Cells, Incubation, Reagent, etc.); VALUE and DESCRIPTION.
1; Cells; 5 uL; white, solid bottom 1536-well Greiner assay plate.
2; Compounds; 23 nL; Kalypsis pin tool (Wako USA) equipped with a 1536-well pin head to transfer to the assay plates.
3; Incubation; 48 hours; 37C incubation.
4; Reagent;5uL; CellTiter Glo (Promega).
5; Detector; 425V; Luminescence; Viewlux PerkinElmer.
NOTES (numbers refer to Sequence numbers above)
1. The cell-based screening methods employed in this study were like those previously published. Briefly, the corresponding myeloma cell lines were screened in 1,536-well plates with 500 cells, 5-uL per well for inhibition of cell viability (assessed by measuring ATP levels with CellTiterGlo).
2. NCATS MIPE 4.0 library of approved and investigational drugs were added using the Kalypsis pin tool. Wells treated with DMSO only for 100% viability and media only for 0% viability were used as controls.
3. The assay plates were covered and incubated for 48 hours in a 37C, 5% CO2 incubator with controlled humidity.
4. After 48 hours, CellTilter-GloTM luminescent substrate mix (Promega) reagent was added to the assay plate and plates we incubated for 5 min at room temperature.
5. Signal was measured as median relative luminescence units on a ViewLux (PerkinElmer) multiplate reader.
[1] Heske CM, Davis MI, Baumgart JT, Wilson K, Gormally MV, Chen L, Zhang X, Ceribelli M, Duveau DY, Guha R, Ferrer M, Arnaldez FI, Ji J, Tran HL, Zhang Y, Mendoza A, Helman LJ, Thomas CJ. Matrix Screen Identifies Synergistic Combination of PARP Inhibitors and Nicotinamide Phosphoribosyltransferase (NAMPT) Inhibitors in Ewing Sarcoma. Clin Cancer Res. 2017 Dec 1;23(23):7301-7311. doi: 10.1158/1078-0432.CCR-17-1121. Epub 2017 Sep 12. PMID: 28899971; PMCID: PMC6636827.
`O=C1NC(=O)[C@@H](c2cn3c4c(cccc24)CCC3)[C@H]1c1c[nH]c2ccccc12`: the Potency is 332 nM (active).

Regarding `CCOc1cc2ncc(C#N)c(Nc3ccc(OCc4ccccn4)c(Cl)c3)c2cc1NC(=O)C=CCN(C)C`, the Potency was 209 nM (active).

Take `OCCN1C[C@H](O)[C@@H](O)[C@H](O)[C@@H]1CO`: the “viability (% of DMSO control)” value was 173% (inactive).

With `Cn1c(Nc2ccc(C(F)(F)F)cc2)nc2cc(Oc3ccnc(-c4ncc(C(F)(F)F)[nH]4)c3)ccc21`, the Potency was 16600 nM (active).

Take `CNC(=O)c1ccc(Nc2cc(Nc3ccccc3S(=O)(=O)C(C)C)c3cc[nH]c3n2)nc1`: the Potency is 418 nM (active).

For `O=C(O)c1ccc(Nc2ncc3c(n2)-c2ccc(Cl)cc2C(c2c(F)cccc2F)=NC3)cc1`, the Potency was 1660 nM (active).

For `OC[C@H]1OC(O)C[C@@H](O)[C@H]1O` (stereo not given in full), the “viability (% of DMSO control)” value was 134% (inactive).

For `CN(CC(=O)N(Cc1ccc(C2CCCCC2)cc1)c1ccc(C(=O)O)c(O)c1)S(=O)(=O)c1c(F)c(F)c(F)c(F)c1F`, the viability (% of DMSO control) was 77% (active).

For the compound `CCn1c(=O)c2c(nc(C=Cc3ccc(OC)c(OC)c3)n2C)n(CC)c1=O`, the “viability (% of DMSO control)” value is 195% (inactive).

Take `CC(C=CC1=C(C)CCCC1(C)C)=CC=CC(C)=CC(=O)Nc1ccc(O)cc1`: the Potency is 15200 nM (active).

Consider `CCCCCCCCCCCCc1ccc(S(=O)(=O)Nc2nncs2)cc1`, for which the “viability (% of DMSO control)” value was 247% (inactive).

Consider `CCOC(=O)C1=C(C)NC(=S)NC1c1cccc(O)c1` (stereo not given), for which the Potency was 37.2 nM (active).

As to `COc1cc(N2CCC(C(N)=O)CC2)ccc1Nc1nc(N)c(Cl)c(Nc2ccccc2S(=O)(=O)C(C)C)n1`, the Potency is 132 nM (active).

For the compound `C=Cc1c(C)c2cc3nc(cc4[nH]c(cc5nc(cc1[nH]2)C(C)=C5CCC(=O)O)c(CCC(=O)OC)c4C)[C@@]1(C)C3=CC=C(C(=O)OC)[C@H]1C(=O)OC`, the Potency was 105 nM (active).

In the case of `C=CCNc1c(O)cc2c(O)c1C[C@@H](C)C[C@H](OC)[C@@H](O)[C@@H](C)C=C(C)[C@H](OC(N)=O)[C@@H](OC)C=CC=C(C)C(=O)N2`, the Potency is 418 nM (active).

With `CC1=C(C(=O)Nc2cc3cn[nH]c3cc2F)C(c2ccc(Cl)cc2F)N=C(c2ccnc(Cl)c2)N1` (stereo not given), the Potency is 3720 nM (active).

In the case of `CCOC(=O)[C@@H](N)Cc1ccc(-c2cc(O[C@H](c3ccc(Cl)cc3-n3ccc(C)n3)C(F)(F)F)nc(N)n2)cc1`, the Potency is 20900 nM (active).

Take `CC(C)C[C@H](NC(=O)CNC(=O)c1cc(Cl)ccc1Cl)B1OC(=O)CC(CC(=O)O)(C(=O)O)O1` (stereo not given in full): the Potency is 526 nM (active).

Consider `COc1cccc2c1C(=O)c1c(O)c3c(c(O)c1C2=O)C[C@@](O)(C(=O)CO)C[C@@H]3O[C@H]1C[C@H](N)[C@H](OC2CCCCO2)[C@H](C)O1` (stereo not given in full), for which the Potency is 166 nM (active).

With `CS[C@H]1SC[C@@H]2C(=O)N(C)[C@H](C(C)C)C(=O)OC[C@H](NC(=O)c3cnc4ccccc4n3)C(=O)N[C@H](C)C(=O)N(C)[C@@H]1C(=O)N(C)[C@H](C(C)C)C(=O)OC[C@H](NC(=O)c1cnc3ccccc3n1)C(=O)N[C@H](C)C(=O)N2C`, the Potency is 1 nM (active).

For `c1coc(CNc2ncnc3nc[nH]c23)c1`, the “viability (% of DMSO control)” value is 124% (inactive).

Turning to `CNC(=O)c1cccc(-c2ccc3c(N4CCOC[C@H]4C)nc(N4CCOC[C@H]4C)nc3n2)c1`, the Potency is 59 nM (active).

As to `CCc1nc(-c2cccc(C)c2)c(-c2ccnc(NC(=O)c3ccccc3)c2)s1`, the Potency was 23500 nM (active).

For `Cc1cnc(NC(=O)Nc2cc(Br)c(C)cc2OC[C@@H]2CNCCO2)cn1`, the Potency was 1480 nM (active).

`O=C(CCCCCCC(=O)Nc1cccnc1)NO`: the Potency was 935 nM (active).

Consider `COC1=C2C[C@@H](C)C[C@H](OC)[C@@H](O)[C@@H](C)C=C(C)[C@H](OC(N)=O)[C@@H](OC)C=CC=C(C)C(=O)NC(=CC1=O)C2=O`, for which the Potency was 209 nM (active).

For `CN(C)CC(=O)N1CCC(c2ccc(NC(=O)c3ncc(C#N)[nH]3)c(C3=CCCCC3)c2)CC1`, the Potency is 18700 nM (active).

Regarding `COc1ccc([C@@H]2CNC(=O)C2)cc1OC1CCCC1`, the Potency was 6620 nM (active).

As for `CC(C)n1cnc2c(NCCc3ccc(O)cc3)nc(-c3csc4ccccc34)nc21`, the Potency is 10500 nM (active).

In the case of `COc1cccc2c1C(=O)c1c(O)c3c(c(O)c1C2=O)C[C@@](O)(C(C)=O)C[C@H]3O[C@H]1C[C@H](N)[C@H](O)[C@H](C)O1`, the Potency is 11.8 nM (active).

As to `Nc1ccc(C(=O)Nc2cccc(-c3nc(N4CCOCC4)c4oc5ncccc5c4n3)c2)cn1`, the Potency was 3320 nM (active).

With `COc1cc(CCc2cc(NC(=O)c3ccc(N4C[C@@H](C)N[C@@H](C)C4)cc3)n[nH]2)cc(OC)c1`, the Potency is 4180 nM (active).

For `NC(=NCCCCCCN=C(N)N=C(N)Nc1ccc(Cl)cc1)N=C(N)Nc1ccc(Cl)cc1`, the Potency is 5260 nM (active).

On to `NC(=O)c1ncn([C@@H]2O[C@H](CO)[C@@H](O)[C@@H]2O)c1O`, for which the “viability (% of DMSO control)” value was 183% (inactive).

On to `CC(C)(C)[C@H](NC(=O)c1ccc(N)c(Cl)c1)C(=O)N1CCC[C@@H]1C(=O)N[C@H](C#N)CC(=O)O`, for which the viability (% of DMSO control) is 157% [at 3.51 µM] (inactive).

For `CC(C)(C)c1nc2c3cc[nH]c(=O)c3c3cc(F)ccc3c2[nH]1`, the Potency is 187 nM (active).

Turning to `C[C@@]12C(=O)OC(=O)[C@@]1(C)C1CCC2O1`, the Potency is 46.9 nM (active).

Consider `CC(=O)SCC(Cc1ccccc1)C(=O)NCC(=O)OCc1ccccc1` (stereo not given), for which the Potency is 1320 nM (active).

On to `Cn1cc(-c2cnn3c(N)c(Br)c([C@H]4CCCNC4)nc23)cn1`, for which the Potency is 662 nM (active).

As for `c1cc(N[C@@H]2CCNC2)nc(-c2cnc3ccc(-c4cn[nH]c4)cn23)c1`, the Potency was 4690 nM (active).
